Tg IFNy HTS – T. gondii growth inhibition under IFN-gamma; Toxoplasma gondii growth in IFN-gamma-treated host cells; stronger effect = lower value; activity change, negative = inhibition, % (test concentration not listed); 69,000 compounds, 3.8% hits; AID 1259416; in the data active = activity change below about -70%, passing the limit was not always enough;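 note: host cells are HeLa cells infected with Toxoplasma gondii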
Large screens that a line does not name were inactive. This excerpt belongs to a sample that is enriched for hits.

O=C(CSc1nc2[nH]c(=O)cc(O)c2s1)Nc1ccc(Cl)c(C(F)(F)F)c1	none
CN1C(=O)C(O)(CC(=O)/C=C/C=C/c2ccccc2)c2ccccc21 (stereo not given)	none
Cc1ccc(S(=O)(=O)Nc2ccc3c(c2)C(=O)N([C@@H](C)CO)C[C@@H](C)[C@@H](CN(C)S(=O)(=O)c2cccs2)OCCCC[C@@H](C)O3)cc1	Tg IFNy HTS -99
CC(C)CCN1[C@@H]2CCN(C(=O)c3ccn[nH]3)CC[C@@H]2Oc2ccccc2S1(=O)=O	none
c1csc(-c2nnc(Cc3ccncc3)c3ccccc23)c1	Tg IFNy HTS -91
Cc1nnc([C@H]2CC[C@H]3[C@H](CCN3S(=O)(=O)N(C)C)O2)o1	none
CC(C)N(Cc1nccn1C)C(=O)c1ccc(-n2ccnc2)cc1	none
Cc1ccc(CC(=O)N2CCOCC3(CCC(CN(C)C)O3)C2)cc1 (stereo not given)	none
O=S(=O)(c1cccc(Cl)c1)N1CCc2nc(-c3ccccc3)sc2C1	none
Cc1cccnc1CN1CCN(Cc2cccn2-c2nccs2)CC1	none
CCN1c2ccccc2-n2cccc2C12CCN(C(=O)Nc1ccccc1C)CC2	Tg IFNy HTS -82
CN1C(=O)c2cc(NC(=O)c3ccc4c(c3)OCO4)ccc2OC[C@H]2O[C@H](CC(=O)O)CC[C@@H]21	none
CC(C)c1ccc(NC(=O)Cn2c(=O)ccc3cc(S(=O)(=O)N4CCCC4)ccc32)cc1	Tg IFNy HTS -78
CC(CO)CN(Cc1ccccc1)C(=O)c1cccc2cccnc12 (stereo not given)	none
Cc1ccccc1-c1noc(-c2cccc(NC(=O)C(C)n3cncn3)c2)n1 (stereo not given)	none
O=C(NC1CCOCC1)c1ccc(-c2cc(-c3cn[nH]c3-c3ccccn3)ccn2)cc1	none
Cc1nnsc1C(=O)Nc1cccc(N)c1	none
COc1cncc(C(=O)Nc2ccccc2C(F)(F)F)c1	none
Cc1cc(C)cc(NC(=O)C(=O)NCCc2csc(-c3cccc(F)c3)n2)c1	Tg IFNy HTS -92
Cc1cccc(-c2nc(Cn3nnc(C(=O)NCc4ccc(C(F)(F)F)cc4)c3C)c(C)o2)c1	none
O=S(=O)(NCCc1ccncc1)c1cc(C(F)(F)F)cc(C(F)(F)F)c1	none
O=C(CSc1n[nH]c(=O)n1-c1cccnc1)N1CCOCC1	none
O=C1CC(c2cnc(-c3ccco3)nc2)c2cnn(Cc3cccnc3)c2N1 (stereo not given)	none
Cc1nn(CC(=O)NCc2ccc(F)cc2F)c(=O)c2nc(-c3ccccc3)sc12	none
CC(C)CN1C(=O)CCc2cc(NC(=O)c3ccc4c(c3)OCO4)ccc21	Tg IFNy HTS -76.7
CC(=O)Nc1ccccc1	none
O=C(O)c1cncc(-c2cccc(-c3ccn[nH]3)c2)c1	none
O=C(CC1N=C2c3ccccc3N=C(SCc3ccc(Cl)cc3)N2C1=O)NC1CCCCC1 (stereo not given)	none
CCN1C(=O)CCc2cc(NS(=O)(=O)c3ccc(C)c(Cl)c3)ccc21	Tg IFNy HTS -83
Cc1nc(-n2cnnc2)ccc1-c1ccnc2c1ccn2C	Tg IFNy HTS -97
CCN1c2cc(C)ccc2-n2cccc2C12CCN(C(=O)Nc1cccc(C)c1)CC2	none
N#Cc1ccc(N2CC3(CCN(C(=O)c4cnccn4)C3)CC2=O)cc1 (stereo not given)	none
O=C(C[C@H]1CC[C@@H]2[C@H](COC[C@@H](O)CN2C(=O)Nc2cc(Cl)cc(Cl)c2)O1)N1CCOCC1	none
Cc1nc2sc(C(=O)N3CCCC(N(C)C)CC3)c(C)c2c(=O)[nH]1 (stereo not given)	none
COc1ccccc1-c1ccc([C@H]2[C@@H](CO)N[C@@H]2CNC(=O)C2CC2)cc1	none
CCc1cnc(N2[C@@H](C#N)[C@H](c3ccc(C4=CCCCC4)cc3)[C@@H]2CO)s1	none
Cn1cc(C(=O)N2CCCCC2c2ccn[nH]2)ccc1=O (stereo not given)	none
O=C(c1cccnc1)N1CC(=O)N2[C@H](CO)[C@@H](c3ccc(-c4ccccc4F)cc3)[C@@H]2C1	none
Cc1cc(C(=O)Nc2ccc3c(c2)C(=O)N(C)[C@@H]2CC[C@@H](CC(=O)NCc4ccc(-c5ccccc5)cc4)O[C@@H]2CO3)no1	none
O=C1Cc2cc(Cl)ccc2N1	none
Cc1cnc(C(=O)N2CCc3nc(C(=O)N(C)C)sc3CC2)cn1	none
CSc1cccc(NC(=O)Cn2c(=O)ccc3cc(S(=O)(=O)N4CCC(C)CC4)ccc32)c1	none
N#Cc1nccnc1Oc1cccc(C(F)(F)F)c1	none
COc1cc(NC2CC3(CCN(C(C)=O)CC3)Oc3ccccc32)ncn1 (stereo not given)	none
COc1cccc(C)c1C(=O)N1CCOC(c2ccc(Cl)c(Cl)c2)C1 (stereo not given)	Tg IFNy HTS -77
COc1ccc2cc(CN3[C@@H]4CC[C@H]3CN(C)C(=O)C4)c(=O)[nH]c2c1	none
O=C(c1ccc(F)c(F)c1Nc1ccc(I)cc1F)N1CC(O)([C@@H]2CCCCN2)C1	none
O=C(NCc1cccs1)c1c(O)c2ccccc2[nH]c1=O	none
O=C(Nc1ccccc1)c1cc([N+](=O)[O-])ccc1Cl	none
Cc1ccc(S(=O)(=O)Nc2ccc3c(c2)C(=O)N([C@H](C)CO)C[C@H](C)[C@@H](CN(C)S(=O)(=O)c2cccs2)OCCCC[C@H](C)O3)cc1	Tg IFNy HTS -122
Cc1ncc(CO)c(CO)c1O	none
Cc1cccc(CN2CCC(CNc3nc(-c4ccc(Cl)cc4)nc4ccccc34)CC2)c1	none
COc1cccc(NC(=O)c2c(O)c3cccnc3n(-c3ccc(F)cc3)c2=O)c1	none
CS(=O)(=O)c1cnc(N2CCOCC2)nc1C1CCN(C(=O)C2CC=CCC2)CC1 (stereo not given)	none
Cc1ccccc1-c1noc(CCCC(=O)NCc2ccc(Cl)cc2)n1	none
COc1cccc(NC(=O)Nc2ccc3c(c2)C(=O)N(C)C[C@@H](OC)[C@@H](C)CN[C@@H](C)CO3)c1	none
COc1ccc(CNC(=O)Cn2ncc3c(N4CCOCC4)ncnc32)cc1OC	none
CC(C)c1cccc(NC(=O)Cn2ncc3c(N4CCN(c5ccccn5)CC4)ncnc32)c1	Tg IFNy HTS -93
COCC1c2c(cnn2C)CCN1Cc1nc(C)cs1 (stereo not given)	none
CCCCc1ncc(CN2CCC3(CC2)C(=O)NCCN3C)[nH]1	none
CC(C)NC(=O)N1CCn2nnc(COCc3cccnc3)c2C1	none
CC(C)CN1C(=O)CCc2cc(NS(=O)(=O)c3ccccc3Cl)ccc21	none
CC[C@@]1(O)C(=O)OCc2c1cc1n(c2=O)Cc2cc3c([N+](=O)[O-])cccc3nc2-1	Tg IFNy HTS -80
CC(=O)N1CC(=O)N(c2ccccc2)CC12CCN(C(=O)C1CCOCC1)C2 (stereo not given)	none
COc1ccc(NS(=O)(=O)c2ccc3[nH]c(=O)ccc3c2)c(OC)c1	none
CSc1ccc(C2c3[nH]c4ccccc4c3CCN2C(=O)c2ccc(C)cc2)cc1 (stereo not given)	none
CC1(C)Cc2ccccc2-c2nc(-c3ccccc3)oc(=O)c21	none
Cc1ccc(NC(=O)c2ccccc2)c(NC(=O)CCN2CCCCO2)c1	none
CN(C)C1COC2(CCN(CC3CCC3)CC2)C1 (stereo not given)	none
Cc1nc2ccccn2c1CC(=O)N1CCCC(c2ccc(Cc3cccc(F)c3)cn2)C1 (stereo not given)	none
CCCCNS(=O)(=O)c1ccc(S(=O)(=O)NCc2ccncc2)cc1	Tg IFNy HTS -80
CN1CCCn2nc(C(=O)NCCSc3nnnn3C)cc2C1	none

High-throughput results deposited in PubChem by Broad Institute.
